Compounds with a hit are over-represented: about 6.7% of the library has one in this group of screens.
SW480 rerep – A quantitative high throughput screen for small molecules that induce DNA re-replication in SW480 colon adenocarcinoma cells; SW480 DNA re-replication, Hoechst DNA content imaging, 48 h; Potency, µM (titrated, usually from 46.1 µM), without a hit: at the highest dose re-replication activation, actives largely listed as activators; hit rate 1.8% among 340,000; AID 624297, 2012; also: % of control where 0% means no effect; nearly all actives have a fitted effect of over 55% in size
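First, 250 cells per well were seeded. Next, compound or vehicle (23 nL) was pinned in, plates sat 48 hr at 37 C. Finally Hoechst was added for 40 min before fluorescence scanning.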
PINK1 expr mod – A Quantitative High throughput Screen to Identify Chemical Modulators of PINK1 Expression. PINK1 immunofluorescence, high-content cytometry, 24 h. Potency, µM (highest dose often 76.6 µM), without a hit: top-dose activation (PINK1 increase), usual class: activators. hit rate 0.2% among 410,000; active = well fitted activation curve with a large enough effect; inconclusive = small, poorly fitted or top-dose-only effect; cell line not stated here; also: % of control where 0% means no effect; nearly all actives have a fitted effect of over 65% in size
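Cells are seeded, rested 12 hours, then given compound at five concentrations or DMSO for 24 hours. After fixation, blocking and antibody staining, PINK1 amount and mitochondrial localization are scored; CCCP serves as control.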
KB-3-1 tox – qHTS assay for MDR1-selective chemotherapeutics: Primary screen using the parental adenocarcinoma cell KB-3-1. KB-3-1 viability, CellTiter-Glo ATP luminescence, 72 h. hit rate 1.4% among 400,000. Potency, µM (titrated, usually from 46.1 µM), usual class: cytotoxic; also: % is scaled to controls: 0 for no effect and ±100 for the full control effect; nearly all actives have a fitted effect of over 60% in size
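KB-3-1 parental drug-naive adenocarcinoma cells in DMEM/10% FBS, incubated 72 h at 37 C with pin-transferred compounds across a concentration series. Viability by CellTiter-Glo luminescence; concentration-response curves fitted after normalization.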
MCF10A rerep – A quantitative high throughput screen for small molecules that induce DNA re-replication in MCF 10a normal breast cells | Potency, µM (titrated, usually from 46.1 µM), for the others: top-dose activity, positive = re-replication, most hits filed as activators | hit rate 2.9% among 350,000 | AID 624296, 2012 | MCF 10A DNA re-replication, Hoechst nuclear intensity, 48 h; also: % of control where 0% means no effect; nearly all actives have a fitted effect of over 50% in size
KB-V1 MDR tox – qHTS assay for MDR1-selective chemotherapeutics: Primary screen using the drug-selected MDR subline cells KB-V1 | KB-V1 MDR cells viability, CellTiter-Glo, 72 h | Potency, µM (series often up to 46.1 µM), most hits filed as cytotoxic | hit rate 3.4% among 400,000; also: % is scaled to controls: 0 for no effect and ±100 for the full control effect; nearly all actives have a fitted effect of over 60% in size
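Readout: CellTiter-Glo luminescence, 10 min after addition. Cells: KB-V1 MDR subline, 72 h at 37 degrees C with compound. Analysis: corrected, normalized data fitted to concentration-effect curves.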
Active calls of the source: *; i = inactive; ? = inconclusive; / = not tested or not shown; [ ] = remark or other dose. Unless noted, calls follow the shape of the dose curve; as a rule, active = well fitted curve in the direction sought with a large enough effect; inconclusive = small, poorly fitted or top-dose-only effect, or another doubt; inactive = no such curve, though single readings can be large; an effect the other way counts as inactive or inconclusive. Potency is read from the fitted curve at half-maximal effect.

SMILES | SW480 rerep | PINK1 expr mod | KB-3-1 tox | MCF10A rerep | KB-V1 MDR tox
O=C(CN(c1cccc([N+](=O)[O-])c1)S(=O)(=O)c1ccccc1)NCc1ccccc1 | -2.4% | 1.7% | i | 14.0% | 5.8µM*
O=S(=O)(/N=C(/Nc1cccc2ccccc12)c1ccccc1)c1cccs1 | 4.9% | 1.0% | ? | 4.2% | i
CC(C)(C)c1ccc(C2CC2C(=O)N/N=C\c2cc3ccccc3nc2Cl)cc1 (configuration not stated) | -6.7% | 1.7% | i | 10.7% | 10.3µM*
C=CCOc1nc2c(c(=O)n(C)c(=O)n2C)n1Cc1ccc(Cl)cc1 | -5.7% | -0.4% | ? | -8.3% | 2.91µM*
COc1ccc(CN2C[C@H]3CCCN3c3cc(Br)ccc3S2(=O)=O)cc1 | 1.64µM* | 2.2% | 1.84µM* | 1.16µM* | ?
N#Cc1nc(N(c2ccccc2)c2ccccc2)nc(-n2cccc2)n1 | / | 1.3% | i | / | i
CCOc1ccccc1N(CC(=O)NC(C)(C)C)C(=O)c1ccc(CN2CCOCC2)o1 | -2.9% | 0.1%[38.3 µM] | i | ? | 14.6µM*
CSCCC(NS(=O)(=O)c1ccc(C)cc1)C(=O)Nc1ccc(C)cn1 (configuration not stated) | 3.3% | 0.4% | i | 7.1% | i
CN1CC[C@]23c4ccccc4N[C@H]1[C@]21CCN(C)[C@H]3Nc2ccccc21 | -19.9% | 1.4% | i | -28.5% | i
Cc1ccc(C)c(NC(=O)CSc2nnc([C@@H]3CCCN3C(=O)OC(C)(C)C)o2)c1 | 0.2% | -0.5% | i | -3.0% | i
C=C(CN(C)C)C(=O)c1ccc(C)cc1C | 5.8µM* | -2.2% | ? | 2.91µM* | ?
CCOc1ccc(-n2c(-c3ccccc3)c[n+]3c2CCCCC3)cc1 | -14.4% | ? | 10.3µM* | 2.8% | ?
CCOc1ccc(S(=O)(=O)NCc2cccnc2)cc1NC(=O)c1ccccc1 | -9.4% | 2.2% | i | -11.0% | i
C=CCN1C(=O)C(C)(C)N(C(C)=O)c2ccccc21 | ? | 1.1% | i | ? | i
COc1cccc(OC)c1OCCCNC1CCCC1 | 6.51µM* | -1.7% | i | -3.0% | i
COc1ccc(C(C#N)=Cc2ccc(OC)c(OC)c2)cc1 | / | 1.7% | i | / | i
CC(C)Nc1oc(Cc2cccc3ccccc23)nc1C#N | -4.8% | 5.8% | i | 18.1% | 16.4µM*
CC(C)(C)OC(=O)COc1cc(OCC(=O)OC(C)(C)C)c2c(=O)cc(-c3ccccc3)oc2c1 | -3.0% | 5.8%[38.3 µM] | i | 6.6% | 20.6µM*
Cc1ccnc(NC(=S)N2CCN(c3ccc(O)cc3)CC2)c1 | / | / | i | / | i
Cc1ccc(Sc2nnc(Cc3ccccc3)c3ccccc23)cc1 | ? | 7.4%[38.3 µM] | i | ? | ?
Cc1ccc(N/C(=N/S(=O)(=O)c2cccs2)c2ccccc2)c(C)c1 | ? | 1.8% | ? | ? | 9.2µM*
Cc1ccc(/C=N/NC(=O)C2CC(=O)N(c3ccccc3)C2)s1 (configuration not stated) | ? | 6.9% | i | 10.3% | i
COc1ccc(C)cc1-n1nnnc1SCC(=O)Nc1cc(C)on1 | -4.5% | 3.2%[38.3 µM] | i | -9.6% | i
CC(C)=NNC(=O)c1c(O)c2ccccc2[nH]c1=O | 11.2% | 39.8µM* | i | 9.2µM* | i
O=C1CCCC2=C1C(c1ccsc1)CC(=O)N2c1ccccc1 (configuration not stated) | 10.9% | 3.3%[38.3 µM] | i | 14.2% | 13µM*
Cc1sc2ncnc(NC3CCN(Cc4ccccc4)CC3)c2c1C | 12.4% | 0.3% | ? | 16.8% | 1.64µM*
